# Screens as filed in PubChem.
# In the library only some 1.1% were active in any assay of this set; here they are far more common.
# NCOA1 inh – inhibits human SRC1 coactivator; HEK293 GAL4-SRC1 luciferase reporter, luminescence; inhibition, % at 3.6 µM; 0.12% of 360,000 active; AID 588354;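 active means inhibition above the campaign mean plus 3 SD, with each screening campaign given its own cutoff, cut at about 60% in these data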;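 further: 0% = DMSO treated cells and 100% = gossypol at 36 µM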
# SRC2 inh – inhibits human steroid receptor coactivator 2; Q15596; HEK293 GAL4-SRC2 luciferase reporter, luminescence; inhibition, % at 9 µM; 0.17% of 370,000 active; AID 651957;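 active means inhibition above the mean inhibition of all tested compounds plus 3 SD, set per campaign, cut at about 52% in these data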;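 further: 0% = DMSO treated cells and 100% = cells given Gossypol at 36 µM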
# COUP-TFII inh – inhibitors of human COUP-TFII (NR2F2); HEK293T NGFI-A luciferase reporter, luminescence; inhibition, % at 8.6 µM; 0.7% of 370,000 active; AID 686940;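 active means inhibition above a per-plate cutoff, mean inhibition of test wells between control levels plus 3 SD, cut at about 38% in these data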;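 further: cells cotransfected with COUP-TFII expression vector driving the NGFI-A reporter; 0% = median of COUP-TF2 test wells and 100% = reporter-only cells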
# NCOA3 inh – inhibits human SRC3 coactivator | Q9Y6Q9 | HEK293 GAL4-SRC3 luciferase reporter, luminescence | inhibition, % at 3.6 µM | 0.17% of 360,000 active;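 active means inhibition above a per-campaign cutoff, the mean of all compounds plus 3 SD, cut at about 60% in these data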;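 further: 0% = DMSO-treated cells and 100% = gossypol-treated cells at 36 µM; higher means less SRC3-driven luciferase light from the GAL4 reporter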
# GalR3 antag – antagonists of human GalR3; O60755; HEK293 GalR3-CNG cAMP membrane potential fluorescence; galR3 body fused to GalR1 C-terminus; inhibition, % at 3 µM; 0.44% of 360,000 active; AID 651719;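 active means inhibition above the screen-wide average plus 3 SD, cut at about 13% in these data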;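 further: forskolin and galanin both at EC90 stimulate the cells; cAMP rise reported by CNG channel membrane potential dye signal; 0% = forskolin plus galanin with DMSO and 100% = forskolin alone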
# NR5A2 inv ag – inverse agonists of human LRH-1 (NR5A2); inhibition, % at 3.6 µM; HEK293T StAR-luciferase reporter, LRH-1 transfected, 24 h; O00482; 0.13% of 360,000 active;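 active means inhibition above the mean inhibition of all tested compounds plus 3 SD, cut at about 73% in these data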;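 further: 0% = DMSO wells and 100% = reporter-only cells lacking LRH-1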
# Target sequence (O00482 whole entry, looked up): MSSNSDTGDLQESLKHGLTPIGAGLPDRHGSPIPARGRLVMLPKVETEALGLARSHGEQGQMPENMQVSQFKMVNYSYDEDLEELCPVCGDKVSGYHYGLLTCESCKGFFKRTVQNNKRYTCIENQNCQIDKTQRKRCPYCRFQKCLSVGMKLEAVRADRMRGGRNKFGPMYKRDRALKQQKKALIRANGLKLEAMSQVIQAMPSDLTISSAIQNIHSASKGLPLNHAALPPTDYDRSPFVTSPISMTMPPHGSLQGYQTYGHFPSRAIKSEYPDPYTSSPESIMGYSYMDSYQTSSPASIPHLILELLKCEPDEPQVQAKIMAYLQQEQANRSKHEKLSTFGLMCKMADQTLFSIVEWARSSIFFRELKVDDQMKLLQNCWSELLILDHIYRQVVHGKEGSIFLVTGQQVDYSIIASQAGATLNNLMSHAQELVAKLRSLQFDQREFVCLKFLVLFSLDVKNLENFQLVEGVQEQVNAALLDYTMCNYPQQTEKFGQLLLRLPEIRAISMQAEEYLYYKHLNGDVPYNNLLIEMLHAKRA
# GalR3 antag conf – GalR3 (human) antagonism, confirmation; shares compounds with GalR3 antag; HEK293 GalR3 CNG cAMP biosensor, membrane potential fluorescence; galR3 fused to GalR1 carboxy tail; challenged with forskolin and galanin at EC90; inhibition, % at 3 µM; 59% of 1,600 active;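 active means inhibition above the primary screen's cutoff, the mean inhibition of all screened compounds plus 3 SD, cut at about 13% in these data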;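 further: 0% = forskolin plus galanin and 100% = forskolin alone with DMSO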
# CNG parental – parental cell agonism counter-screen for GalR3 antagonists; shares compounds with GalR3 antag; HEK293-CNG parental cells, cAMP membrane potential fluorescence; normalised: DMSO wells 0%, forskolin wells 100%; activation, % at 3 µM; 10% of 1,600 active; in the data active means activation above about 1.3%
# VP16 Luc counter – counter-screen for COUP-TFII antagonists: inhibitors of VP16. 25% of 2,500 active. HEK293 Gal4-VP16 luciferase reporter, luminescence. inhibition, % at 8.5 µM. AID 687007. shares compounds with COUP-TFII inh; in the data active means inhibition above about 13%
# NR2F2 inh conf – confirmation of human COUP-TFII (NR2F2) inhibitors; shares compounds with COUP-TFII inh; HEK293 NGFI-A luciferase reporter, luminescence; inhibition, % at 8.5 µM; 45% of 2,500 active; AID 687008;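 active means mean inhibition over three repeats above a set limit taken from the earlier primary screen, cut at about 38% in these data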;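 further: 100% = cells given the luciferase reporter alone without the COUP-TF2 vector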
# The depositor's hits bear a star; x = not tested or not shown.
SMILES,NCOA1 inh,SRC2 inh,COUP-TFII inh,NCOA3 inh,GalR3 antag,NR5A2 inv ag,GalR3 antag conf,CNG parental,VP16 Luc counter,NR2F2 inh conf
COc1cccc(N2CCN(c3ncnc4c3cnn4-c3ccc(C)cc3C)CC2)c1,44,69*,97*,79*,67*,64,97*,0,27*,91*
O=C(C(=O)N1CCN(c2ccc(F)cc2)CC1)N1CCCCC1,-12,6,-2,-4,18*,8,1,0,x,x
COc1ccc(NS(=O)(=O)c2cccc(NC(=O)c3ccc(Cl)nc3)c2)cc1,23,7,75*,10,82*,49,96*,0,3,66*
CCCc1[nH][nH]c(=O)c1C(c1cccc(Cl)c1)C(C#N)C#N (stereo unspecified),-1,6,8,0,-3,1,x,x,x,x
O=C(Cn1cnc2ccccc2c1=O)N1CCCCC1,x,-23,1,x,x,x,x,x,x,x
O=C1c2cccc(OCc3ccc(F)cc3)c2CCN1Cc1ccc(F)cc1,31,19,58*,32,20*,16,38*,0,1,44*
COc1ccc(C(=O)c2[nH]c(N)c(C(=O)c3c[nH]c4ccccc34)c2-c2ccc(OC)cc2)cc1,x,-27,3,x,-4,x,x,x,x,x
CCN1/C(=C/c2ccc3cccc(C)c3[n+]2CC)Sc2ccccc21,42,-6,74*,53,49*,69,45*,10*,19*,66*
CCN(CC)S(=O)(=O)c1cccc(NC(=O)CNc2cccc(S(=O)(=O)N3CCCC3)c2)c1,3,23,64*,26,104*,44,113*,0,6,65*
COC(=O)[C@]12C[C@H](CC(=O)NCC34CC5CC(CC(C5)C3)C4)C(=O)N(Cc3ccco3)C1=C[C@H](C(C)(C)C)O[C@@H]2C,x,-2,1,x,x,x,x,x,x,x
CC1=C(C(=O)N(C(C)C)C(C)C)CC(CC(=O)NCc2cccs2)C(=O)N1Cc1ccccc1 (stereo unspecified),-3,3,-5,-13,-7,-26,x,x,x,x
Cc1ccc(Cn2ncc3c(N4CCN(Cc5ccc(Cl)cc5)CC4)ncnc32)cc1,22,16,39*,20,53*,26,69*,1,11,51*
Cc1c(C(C)C)c(=O)n(-c2ccc(S(=O)(=O)NC3CCCCC3)cc2)n1C,21,7,62*,28,41*,44,51*,0,-1,39*
O=C(CCc1ccccc1)N[C@H]1[C@@H](OC(=O)c2cccnc2)CCC[C@]12C(=O)N(Cc1ccccc1)c1ccccc12,x,16,10,x,x,x,x,x,x,x
COc1ccc(-c2ccc3oc(-c4ccc(OC)cc4)c(C#CCO)c3c2)cc1,-57,10,45*,-129,95*,8,110*,-1,-5,70*
Cc1cc(Cl)c(S(=O)(=O)NC2CCCC2)cc1OCC(=O)NC1CCCCC1,17,14,53*,17,66*,6,47*,0,3,53*
COc1ccc(C(O)c2nc3ccccc3n2C)cc1OC (stereo unspecified),15,-8,47*,21,95*,18,33*,0,1,32
O=C(NCc1ccccc1)[C@@H]1CCCN1C(=O)[C@H]1CCCN1C(=O)c1ccccc1F,x,-1,-18,x,1,x,x,x,x,x
COCCn1c(C)cc(C(=O)COc2nc3ccccc3nc2C)c1C,0,25,67*,7,98*,10,85*,0,6,47*
CC1(C)CC(N2CCCC2)=CC(=[N+]2CCCCC2)C1,43,9,56*,30,37*,53,6,0,8,45*
Oc1ccc(-c2n[nH]c(C(F)(F)F)c2-c2ccccc2)c(O)c1,11,25,65*,24,47*,23,89*,-2,0,48*
O=C(Nc1nnc([C@@H]2C[C@H](O)[C@@H](CO)O2)s1)c1ccccc1Cl,-1,-19,-23,-14,3,16,x,x,x,x
O=C(CSc1nnc(-c2ccccn2)n1-c1ccc(Cl)cc1)Nc1ccc(S(=O)(=O)Nc2nccs2)cc1,x,12,-9,x,x,x,x,x,x,x
Cc1cc(C(=O)NC2CCCc3c2cnn3-c2cccc(C)c2C)n(C)n1 (stereo unspecified),12,14,67*,20,100*,44,105*,-1,8,68*
O=S1(=O)c2ccc(N3CCCC3)cc2Oc2ccccc2CN1Cc1cn(Cc2ccc(Cl)cc2)nn1,x,-6,-5,x,x,x,x,x,x,x
SMILES,NCOA1 inh,SRC2 inh,COUP-TFII inh,NCOA3 inh,GalR3 antag,NR5A2 inv ag,GalR3 antag conf,CNG parental,VP16 Luc counter,NR2F2 inh conf
CCC1CCCCN1C(=O)c1cc(COc2ccc3ncccc3c2)on1 (stereo unspecified),20,10,72*,24,71*,43,112*,0,6,66*
O=C1NCCOc2ccccc21,x,-4,8,x,0,x,x,x,x,x
O=C(Nc1ccc(Cl)c(S(=O)(=O)N2CCOCC2)c1)c1ccncc1,14,-15,-73,7,43*,5,7,0,x,x
C[C@@H]1C=CCCO[C@]12C(=O)N(CC1CC1)c1ccccc12,x,-12,2,x,-6,x,x,x,x,x
CCc1ccccc1NC(=O)Nc1cccn(Cc2ccccc2F)c1=O,-17,-23,10,4,-5,-9,x,x,x,x
Cc1cnc2c(N)cc(C)c(C)c2c1,-23,-38,1,-9,-3,-8,x,x,x,x
COC(=O)C1=C(C)N(CCCC(=O)O)C(=O)NC1c1ccccc1OS(=O)(=O)c1ccccc1[N+](=O)[O-] (stereo unspecified),-14,1,6,-8,-3,-9,x,x,x,x
COc1ccc(CNC(=O)O[C@H]2CC[C@@]34CCCN3C(=O)CCC[C@H]4C2)cc1OC,x,x,-15,x,x,x,x,x,x,x
Cc1[nH]c2ccccc2c1/C=N/Nc1ccccn1,x,11,5,x,-4,x,x,x,x,x
O=C(CSc1nnc(-c2ccccc2)n1-c1ccc(Cl)cc1)Nc1ccc(OCc2ccccc2)cc1,x,-2,7,x,x,x,x,x,x,x
COc1cccc(CN(C)C(=O)c2ccc(OCC(=O)Nc3cccc(C(F)(F)F)c3)c(OC)c2)c1,28,24,77*,45,90*,36,94*,-1,8,76*
